Data taken from PubChem BioAssay AID1159580 (chemical genetic matrix, 2015).
“And” between values parts separate entries of the source, which are not always exact repeats. Identical values can stand only once. The whole screen tested about 5,500 compounds, of which about 2,000 (36%) were called active. Another 18% or so got no clear call; they are omitted. No stated cut-off is given here; in the data, active means normalized growth mostly below about 0.91 (no sharp cut-off); inconclusive means no clear call, values can overlap the other calls; inactive means mostly above about 0.92. The list shows a part of the results.

Assay: chemical genetic growth profiling, strain panel (AID 1159580);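 further: tested at 20 µM; growth read once vehicle control cultures reached saturation at 30 °C; 1 = growth at the plate median or of vehicle wells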
Conditions: S. cerevisiae deletion strains, growth OD

Measured: normalized growth

CCN(CC)CCOC(=O)C1(C2CCCCC2)CCCCC1
inactive: locus YAL021C, strain ccr4, stronger effect = lower value 0.925 | locus YAL026C, strain drs2, stronger effect = lower value 0.97 | locus YAL030W, strain snc1, stronger effect = lower value 0.985 | locus YAL040C, strain CLN3, stronger effect = lower value 1.01 | locus YBL061C, strain skt5, stronger effect = lower value 0.99 | locus YBR009C, strain hhf1, stronger effect = lower value 0.97 | locus YBR021W, strain FUR4, stronger effect = lower value 0.862 | locus YBR023C, strain chs3, stronger effect = lower value 0.972 | locus YBR171W, strain sec66, stronger effect = lower value 0.987 | locus YBR229C, strain ROT2, stronger effect = lower value 1.01 | locus YBR231C, strain swc5, stronger effect = lower value 0.998 | locus YBR279W, strain paf1, stronger effect = lower value 0.973 | locus YCL011C, strain gbp2, stronger effect = lower value 0.928 | locus YCL016C, strain dcc1, stronger effect = lower value 0.95 | locus YCL029C, strain bik1, stronger effect = lower value 0.99 | locus YCL061C, strain MRC1 (second series), stronger effect = lower value 0.998 | locus YCL069W, strain vba3, stronger effect = lower value 0.996 | locus YCR088W, strain abp1, stronger effect = lower value 0.988 | locus YDL005C, strain med2, stronger effect = lower value 0.985 | locus YDL035C, strain GPR1, stronger effect = lower value 1.02 | locus YDL040C, strain nat1, stronger effect = lower value 0.99 | locus YDL074C, strain BRE1, stronger effect = lower value 0.965 | locus YDL101C, strain DUN1, stronger effect = lower value 0.998 | locus YDL134C, strain PPH21, stronger effect = lower value 1.02 | locus YDL185W, strain tfp1, stronger effect = lower value 1 | locus YDL192W, strain arf1, stronger effect = lower value 0.985 | locus YDR001C, strain nth1, stronger effect = lower value 0.979 | locus YDR069C, strain doa4, stronger effect = lower value 0.983 | locus YDR101C, strain arx1, stronger effect = lower value 0.995 | locus YDR137W, strain rgp1, stronger effect = lower value 1.08 | locus YDR150W, strain NUM1, stronger effect = lower value 1.01 and 0.995 | locus YDR159W, strain sac3, stronger effect = lower value 0.945 | locus YDR162C, strain NBP2, stronger effect = lower value 1.01 | locus YDR195W, strain ref2 0.994 | locus YDR297W, strain sur2, stronger effect = lower value 0.99 | locus YDR318W, strain mcm21, stronger effect = lower value 0.972 | locus YDR334W, strain swr1, stronger effect = lower value 0.98 | locus YDR335W, strain msn5, stronger effect = lower value 0.981 | locus YDR363W, strain ESC2, stronger effect = lower value 0.971 | locus YDR388W, stronger effect = lower value 0.982 | locus YDR392W, strain spt3, stronger effect = lower value 0.875 | locus YDR502C, strain sam2, stronger effect = lower value 0.956 | locus YEL003W, strain gim4, stronger effect = lower value 0.987 | locus YEL037C, strain rad23, stronger effect = lower value 0.983 | locus YEL061C, strain CIN8 (second series), stronger effect = lower value 0.978 | locus YEL061C, strain CIN8, stronger effect = lower value 1 | locus YER002W, strain NOP16, stronger effect = lower value 1.02 | locus YER015W, strain faa2, stronger effect = lower value 0.944 | locus YER016W, strain bim1, stronger effect = lower value 0.969 | locus YER110C, stronger effect = lower value 0.988 | locus YER111C, strain swi4, stronger effect = lower value 0.993 | locus YER155C, strain BEM2 (second series), stronger effect = lower value 0.976 | locus YER155C, strain BEM2, stronger effect = lower value 1.01 | locus YER167W, strain BCK2, stronger effect = lower value 1.01 | locus YFR010W, strain ubp6, stronger effect = lower value 0.972 | locus YGL078C, strain dbp3, stronger effect = lower value 0.983 | locus YGL086W, strain mad1, stronger effect = lower value 0.971 | locus YGL167C, strain pmr1, stronger effect = lower value 0.985 | locus YGL173C, strain kem1, stronger effect = lower value 1 | locus YGL227W, strain vid30, stronger effect = lower value 0.974 | locus YGL240W, strain doc1, stronger effect = lower value 0.984 | locus YGL248W, strain PDE1, stronger effect = lower value 0.991 | locus YGL253W, strain hxk2, stronger effect = lower value 0.985 | locus YGR078C, strain PAC10, stronger effect = lower value 0.972 and 1.05 | locus YGR135W, strain pre9, stronger effect = lower value 0.921 | locus YGR252W, strain gcn5, stronger effect = lower value 0.889 | locus YHR013C, strain ard1, stronger effect = lower value 0.944 | locus YHR027C, strain rpn1, stronger effect = lower value 0.968 | locus YHR030C, strain SLT2, stronger effect = lower value 1 and 1.05 | locus YHR079C, strain IRE1 (second series), stronger effect = lower value 0.982 | locus YHR079C, strain IRE1, stronger effect = lower value 1.02 | locus YHR094C, strain hxt1, stronger effect = lower value 0.992 | locus YHR129C, strain ARP1, stronger effect = lower value 1 | locus YHR142W, strain chs7, stronger effect = lower value 0.987 | locus YHR200W, strain rpn10, stronger effect = lower value 0.986 | locus YIL066C, strain RNR3, stronger effect = lower value 1.01 | locus YIL073C, strain SPO22, stronger effect = lower value 0.997 | locus YIL125W, strain kgd1, stronger effect = lower value 0.99 | locus YIR030C, strain dcg1, stronger effect = lower value 0.997 | locus YJL092W, strain hpr5, stronger effect = lower value 0.969 | locus YJL095W, strain BCK1 (second series), stronger effect = lower value 0.978 | locus YJL095W, strain BCK1, stronger effect = lower value 0.929 and 1.04 | locus YJL115W, strain asf1, stronger effect = lower value 0.983 | locus YJL129C, strain trk1, stronger effect = lower value 0.98 | locus YJL134W, strain LCB3, stronger effect = lower value 1.01 | locus YJL154C, strain vps35, stronger effect = lower value 0.982 | locus YJL164C, strain tpk1, stronger effect = lower value 0.951 | locus YJL166W, strain qcr8, stronger effect = lower value 1 | locus YJL168C, strain set2, stronger effect = lower value 0.981 | locus YJL187C, strain SWE1 (second series), stronger effect = lower value 0.974 | locus YJR043C, strain POL32, stronger effect = lower value 1.06
active: locus YAL013W, strain DEP1, stronger effect = lower value 0.892
